Our source for the growth values is PubChem BioAssay (NCI).

Compounds without any hit were thinned out: in the full panel of roughly 83,000, 20% have a hit.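 Activity criterion: percent growth below 10, measured after cells in 96-well plates were exposed to a single compound concentration for 48 hours.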 Values without a mark were called inactive. Calls of active or inactive are those of the source.

Test systems include SR leukemia; RPMI-8226 leukemia; OVCAR-8 ovarian; OVCAR-5 ovarian; OVCAR-4 ovarian; SK-OV-3 ovarian; IGROV1 ovarian; OVCAR-3 ovarian; HS 578T breast; NCI/ADR-RES ovarian.
Holding throughout (test): NCI-60 one-dose screen, 48 h (100 = growth as untreated, 0 = no growth, -100 = all killed)
What all share (conditions): 10 µM

Turning to `COc1nc2c(c(=O)[nH]1)C(c1ccc(Oc3ccnc4cc(Cl)ccc34)c(OC)c1)C=C(c1cc(OC)c(OC)c(OC)c1)N2` (stereo not given), the growth in the assay with SR leukemia is 74.1%; in the assay on RPMI-8226 leukemia, 94.5%; in the assay on OVCAR-8 ovarian, 97.4%; with OVCAR-5 ovarian, 92.6%; in the assay with OVCAR-4 ovarian, 106%; with SK-OV-3 ovarian, 99.5%. Also, the growth is 107% with IGROV1 ovarian, 108% in the assay with OVCAR-3 ovarian, 98.3% in the assay with HS 578T breast and 101% in the assay with NCI/ADR-RES ovarian.
`N#Cc1cnc2ccc(NCc3cnc[nH]3)cc2c1Nc1ccc(F)c(Cl)c1`: the growth is 66.1% in the assay with SR leukemia; 83.2% with RPMI-8226 leukemia; 46.6% in the assay with OVCAR-8 ovarian; 82.7% in the assay with OVCAR-5 ovarian; 42.9% with OVCAR-4 ovarian; 39.9% in the assay with SK-OV-3 ovarian. For the same compound, the growth in the assay on IGROV1 ovarian is 22.4%; in the assay with OVCAR-3 ovarian it was 49.7%; with HS 578T breast it was 90.9%; with NCI/ADR-RES ovarian, 98.7%.
For `Cc1ccc(/C(CS(=O)(=O)c2ccc(C)cc2)=N\O)cc1`, the growth was 83.7% with SR leukemia; 96.6% in the assay on RPMI-8226 leukemia; 97.2% in the assay on OVCAR-8 ovarian; 90.9% in the assay on OVCAR-5 ovarian; 96.1% in the assay on OVCAR-4 ovarian; 112% in the assay with SK-OV-3 ovarian. Further, the growth with IGROV1 ovarian is 102%; in the assay with OVCAR-3 ovarian it was 118%; in the assay with HS 578T breast, 113%; with NCI/ADR-RES ovarian, 106%.
For `CC(C)/C=N/NC(N)=S`, the growth in the assay on SR leukemia is 51.9%; in the assay on RPMI-8226 leukemia, 60.4%; in the assay with OVCAR-8 ovarian, 62.9%; in the assay on OVCAR-5 ovarian, 78.7%; in the assay on OVCAR-4 ovarian, 46.1%; in the assay with SK-OV-3 ovarian, 110%. The growth in the assay with IGROV1 ovarian was 34%; with OVCAR-3 ovarian it was 53%; in the assay on HS 578T breast, 90.7%; with NCI/ADR-RES ovarian, 75%.
Regarding `COc1cc(Cn2c(-c3ccccc3)c(Cl)c3c2-c2oncc2CC3)cc(OC)c1`, the growth in the assay with SR leukemia was 0.637% (active); in the assay with RPMI-8226 leukemia, 58.9%; in the assay on OVCAR-8 ovarian it was 92.8%; in the assay on OVCAR-5 ovarian it was 96.7%; with OVCAR-4 ovarian, 76.8%; in the assay on SK-OV-3 ovarian, 97.2%. Besides, the growth with IGROV1 ovarian is 16.2%; in the assay on OVCAR-3 ovarian, 45.9%; in the assay with HS 578T breast it was 52.8%; in the assay on NCI/ADR-RES ovarian it was 47.6%.
With `CC1(C)Cc2c(cn(Cc3ccccc3)c2-c2ccccc2)-c2oncc21`, the growth in the assay with SR leukemia was 86.8%; in the assay with RPMI-8226 leukemia, 74.8%; in the assay on OVCAR-8 ovarian, 101%; in the assay on OVCAR-5 ovarian it was 111%; in the assay with OVCAR-4 ovarian, 98.5%; in the assay with SK-OV-3 ovarian, 96.4%. Also, the growth in the assay with IGROV1 ovarian is 121%; in the assay with OVCAR-3 ovarian it was 110%; with HS 578T breast it was 103%; in the assay on NCI/ADR-RES ovarian it was 92.5%.
`COc1cc(Cn2c(-c3ccccc3)cc3c2-c2oncc2CC3)cc(OC)c1`: the growth was 2.06% (active) in the assay on SR leukemia; 34.8% in the assay with RPMI-8226 leukemia; 21.7% with OVCAR-8 ovarian; 42.6% in the assay with OVCAR-5 ovarian; 51.8% in the assay with OVCAR-4 ovarian; 0.474% (active) in the assay on SK-OV-3 ovarian. Also, the growth in the assay with IGROV1 ovarian was 7.96% (active); in the assay with OVCAR-3 ovarian it was -47.1% (active); in the assay with HS 578T breast, -6.35% (active); in the assay on NCI/ADR-RES ovarian, -19.5% (active).
In the case of `O=NN(CCCl)C(=O)NCc1ccc(-c2ccc(CNC(=O)N(CCCl)N=O)cc2)cc1`, the growth with SR leukemia was -5.09% (active); in the assay with RPMI-8226 leukemia it was 93.5%; with OVCAR-8 ovarian it was 94%; in the assay on OVCAR-5 ovarian it was 115%; in the assay with OVCAR-4 ovarian, 114%; in the assay with SK-OV-3 ovarian it was 95.8%. The growth with IGROV1 ovarian was 66.6%; with OVCAR-3 ovarian it was 115%; in the assay with HS 578T breast it was 116%; with NCI/ADR-RES ovarian, 100%.
Consider `Cc1cc(Nc2cccc(F)c2)nc(NCc2ccccc2)n1`, for which the growth is 23% in the assay on SR leukemia; -3.16% (active) in the assay with RPMI-8226 leukemia; 19.2% with OVCAR-8 ovarian; 60.9% in the assay with OVCAR-5 ovarian; 15.9% in the assay on OVCAR-4 ovarian; 80.6% with SK-OV-3 ovarian. In addition, the growth with IGROV1 ovarian is 27.1%; with OVCAR-3 ovarian it was 0.169% (active); in the assay with HS 578T breast, 68.4%; in the assay with NCI/ADR-RES ovarian, 11%.
Consider `Cc1[nH]nc2c(=S)[nH]c(=O)[nH]c12`, for which the growth is 113% in the assay with SR leukemia; 101% with RPMI-8226 leukemia; 99.1% with OVCAR-8 ovarian; 99.4% in the assay on OVCAR-5 ovarian; 99.6% in the assay on OVCAR-4 ovarian; 109% in the assay with SK-OV-3 ovarian. Moreover, the growth is 111% in the assay with IGROV1 ovarian, 110% in the assay on OVCAR-3 ovarian, 105% in the assay on HS 578T breast and 100% with NCI/ADR-RES ovarian.
For the compound `O=[N+]([O-])c1ccc2c(c1)Cc1cc(I)ccc1-2`, the growth with SR leukemia was 92.4%; in the assay on RPMI-8226 leukemia, 98.4%; in the assay with OVCAR-8 ovarian, 118%; in the assay on OVCAR-5 ovarian, 97%; in the assay on OVCAR-4 ovarian it was 117%; in the assay with SK-OV-3 ovarian, 123%. The growth in the assay on IGROV1 ovarian is 104%; in the assay with OVCAR-3 ovarian, 110%; with HS 578T breast, 101%; with NCI/ADR-RES ovarian it was 104%.
`Cc1ccc(/C=C2\CN(Cc3cn(CCNc4ccnc5cc(Cl)ccc45)nn3)C/C(=C\c3ccc(C)cc3)C2=O)cc1`: the growth is -19.5% (active) in the assay on SR leukemia; -30.2% (active) in the assay with RPMI-8226 leukemia; 8.83% (active) in the assay with OVCAR-8 ovarian; -10.9% (active) in the assay on OVCAR-5 ovarian; 30.3% with OVCAR-4 ovarian; 8.53% (active) in the assay on SK-OV-3 ovarian. In addition, the growth in the assay with IGROV1 ovarian is 28.3%; in the assay with OVCAR-3 ovarian, -50.6% (active); with HS 578T breast, 13.9%; in the assay on NCI/ADR-RES ovarian, 9.21% (active).
With `COc1cccc(C2(C)Nc3ccccc3-c3nc4ccccc4n32)c1` (stereo not given), the growth with SR leukemia is 87.7%; in the assay with RPMI-8226 leukemia it was 96.4%; with OVCAR-8 ovarian, 105%; with OVCAR-5 ovarian, 109%; in the assay with OVCAR-4 ovarian, 112%; with SK-OV-3 ovarian, 104%. In addition, the growth in the assay with IGROV1 ovarian was 101%; in the assay with OVCAR-3 ovarian, 112%; in the assay with HS 578T breast it was 112%; in the assay on NCI/ADR-RES ovarian, 97%.
As for `O=[N+]([O-])C1CC2C=CC1C2` (stereo not given), the growth with SR leukemia is 92.4%; with RPMI-8226 leukemia, 111%; in the assay with OVCAR-8 ovarian, 102%; in the assay on OVCAR-5 ovarian, 104%; in the assay with OVCAR-4 ovarian it was 99.7%; with SK-OV-3 ovarian, 102%. The growth in the assay on IGROV1 ovarian was 103%; in the assay on OVCAR-3 ovarian, 91.6%; with HS 578T breast, 97.9%; with NCI/ADR-RES ovarian, 95.6%.
Turning to `COc1cc(CSc2nc3ccc(C)cc3c(=O)n2-c2ccccc2)cc(OC)c1OC`, the growth was 20.3% in the assay on SR leukemia; 54.9% in the assay on RPMI-8226 leukemia; 52.9% in the assay with OVCAR-8 ovarian; 46.4% in the assay with OVCAR-5 ovarian; 57.2% in the assay on OVCAR-4 ovarian; 13.6% in the assay on SK-OV-3 ovarian. The growth in the assay with IGROV1 ovarian is 33.2%; with OVCAR-3 ovarian it was -1.43% (active); with HS 578T breast it was 28.2%; in the assay on NCI/ADR-RES ovarian it was 17.8%.
Consider `NC1CCC(Nc2nc(NCc3ccc(-c4ccco4)nc3)c3ncn(C4CCCC4)c3n2)CC1` (stereo not given), for which the growth in the assay with SR leukemia is -3.17% (active); in the assay with RPMI-8226 leukemia, -18.3% (active); in the assay with OVCAR-8 ovarian, 11.8%; in the assay on OVCAR-5 ovarian it was 25.1%; with OVCAR-4 ovarian, 2.67% (active); in the assay with SK-OV-3 ovarian, -0.9% (active). The growth is 8.71% (active) with IGROV1 ovarian, 1.37% (active) in the assay with OVCAR-3 ovarian, 10.7% in the assay on HS 578T breast and 79.5% in the assay on NCI/ADR-RES ovarian.
Regarding `COc1cc(-c2cc(/C=C/C(C)=O)[nH]n2)cc(OC)c1OC`, the growth is 4.57% (active) in the assay with SR leukemia; 22.8% in the assay on RPMI-8226 leukemia; 73.5% in the assay with OVCAR-8 ovarian; 94.5% in the assay on OVCAR-5 ovarian; 70.8% with OVCAR-4 ovarian; 109% with SK-OV-3 ovarian. Also, the growth was 73.8% with IGROV1 ovarian, 85.2% in the assay with OVCAR-3 ovarian, 91.8% in the assay with HS 578T breast and 80.7% in the assay with NCI/ADR-RES ovarian.
`C=CCNC(=S)NN`: the growth was 54.6% with SR leukemia; 74.2% in the assay on RPMI-8226 leukemia; 71.2% in the assay with OVCAR-8 ovarian; 69.7% in the assay on OVCAR-5 ovarian; 96.8% with OVCAR-4 ovarian; 98.4% with SK-OV-3 ovarian. In addition, the growth in the assay on IGROV1 ovarian is 45.3%; in the assay with OVCAR-3 ovarian, 96.5%; in the assay on HS 578T breast it was 89.5%; with NCI/ADR-RES ovarian, 82.7%.
As for `O=C(NCc1cn(Cc2cccc(Oc3ccccc3)c2)nn1)c1cccnc1Nc1ccccc1`, the growth in the assay on SR leukemia is 16.3%; with RPMI-8226 leukemia it was 52.7%; in the assay on OVCAR-8 ovarian, 62.6%; in the assay with OVCAR-5 ovarian, 89.1%; with OVCAR-4 ovarian, 74.9%; with SK-OV-3 ovarian, 49.6%. For the same compound, the growth is 94.1% with IGROV1 ovarian, 42.1% in the assay with OVCAR-3 ovarian, 54.7% in the assay on HS 578T breast and 23.6% in the assay with NCI/ADR-RES ovarian.
With `O/N=C1\CCC2CCCCC2C1` (stereo not given), the growth is 87.1% in the assay on SR leukemia; 104% in the assay with RPMI-8226 leukemia; 112% in the assay on OVCAR-8 ovarian; 104% in the assay on OVCAR-5 ovarian; 97.8% with OVCAR-4 ovarian; 105% with SK-OV-3 ovarian. Further, the growth in the assay with IGROV1 ovarian was 105%; in the assay on OVCAR-3 ovarian, 111%; in the assay with HS 578T breast, 108%; in the assay on NCI/ADR-RES ovarian it was 109%.
